Source: PubChem BioAssay (Tox21)
Where “and” joins values, the source holds several entries; their conditions need not be identical. Equal values may be shown once. Results filed as inconclusive are left out. A call without a number means that no potency is given here. Calls of active or inactive are those of the source. Unless noted, the call rests on the fitted dose curve; in most records, active means well fitted curve in the direction sought with a large enough effect in the repeat runs; inconclusive means weak or mixed curves; inactive means no such curve, though single readings can be large; an effect the other way counts as inactive or inconclusive.

Tests used:
[1] = qHTS assay to identify small molecule agonists of the peroxisome proliferator-activated receptor delta (PPARd) signaling pathway - cell viability counter screen (AID 743211); further: nearly all actives have a fitted effect of over 55% in size
In short: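 Luminescent ATP viability assay (CellTiter-Glo, 30 min RT) in UAS-bla HEK293H cells carrying the PPAR delta reporter construct, 3000 cells/well, after a 17 h compound treatment at 37 C.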

[2] = biological target: Peroxisome proliferator-activated receptor delta (Homo sapiens) (UniProt Q03181); assay: qHTS assay to identify small molecule agonists of the peroxisome proliferator-activated receptor delta (PPARd) signaling pathway (AID 743212; calls by dose curve)
Sequence of Peroxisome proliferator-activated receptor delta (Homo sapiens) (Q03181 whole entry, looked up): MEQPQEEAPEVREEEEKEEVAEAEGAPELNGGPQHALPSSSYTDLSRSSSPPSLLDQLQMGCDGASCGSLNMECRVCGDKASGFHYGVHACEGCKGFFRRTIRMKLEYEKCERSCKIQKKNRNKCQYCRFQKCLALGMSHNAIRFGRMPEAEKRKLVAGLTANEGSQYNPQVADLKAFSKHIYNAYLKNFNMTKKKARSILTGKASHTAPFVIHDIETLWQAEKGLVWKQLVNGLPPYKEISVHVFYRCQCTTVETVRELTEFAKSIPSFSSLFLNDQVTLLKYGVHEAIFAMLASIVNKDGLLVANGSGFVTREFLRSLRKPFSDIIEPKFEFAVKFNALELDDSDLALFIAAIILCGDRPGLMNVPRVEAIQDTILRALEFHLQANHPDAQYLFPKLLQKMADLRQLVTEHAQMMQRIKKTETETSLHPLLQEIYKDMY
In short: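 A PPARd-bla HEK293H line with beta-lactamase under an Upstream Activator Sequence is treated with compounds at 37 C. Substrate loading for 2 h at room temperature precedes the fluorescence measurement.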

[3] = qHTS assay to identify small molecule antagonists of the peroxisome proliferator-activated receptor delta (PPARd) signaling pathway - cell viability counter screen (AID 743213); further: nearly all actives have a fitted effect of over 50% in size
In short: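 Viability counter-screen, qHTS format: PPARd-bla HEK293H, L165041 300 nM final, 17 h compound exposure at 37 C, CellTiter-Glo luminescence after 30 min RT.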

[4] = biological target: Peroxisome proliferator-activated receptor delta (Homo sapiens) (UniProt Q03181); assay: qHTS assay to identify small molecule antagonists of the peroxisome proliferator-activated receptor delta (PPARd) signaling pathway (AID 743215; active means well fitted inhibition curve with a large enough effect in the signal ratio in the repeat runs, not every such curve was filed as active; the % refers to the signal ratio;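 further: cells stimulated with agonist L165041 at 300 nM final during compound exposure; series mostly up to about 62 µM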)
In short: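 With L165041 present at 300 nM final, compounds were incubated 17 h at 37 C on PPARd UAS-bla HEK293H cells. A FRET-based beta-lactamase substrate was then applied for 2 h at room temperature and fluorescence intensity recorded.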

[5] = qHTS assay to identify small molecule agonists of the farnesoid-X-receptor (FXR) signaling pathway - cell viability counter screen (AID 743218); further: nearly all actives have a fitted effect of over 45% in size; further: potency means the concentration at half of the fitted maximal effect
In short: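 After 16 h at 37 C with test compounds, FXR-bla HEK 293T cells were given LiveBLAzer B/G substrate for 2 h at RT and then CellTiter-Glo; luminescence was taken after 30 min.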

[6] = qHTS assay to identify small molecule antagonists of the farnesoid-X-receptor (FXR) signaling pathway - cell viability counter screen (AID 743221; active means well fitted cell-killing curve with a large enough effect in the repeat runs, not every such curve was filed as active; further: nearly all actives have a fitted effect of over 50% in size; further: potency means the concentration at half of the fitted maximal effect)
In short: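 In GeneBLAzer FXR-UAS-bla HEK 293T cells stimulated with 50 uM chenodeoxycholic acid (final), compounds acted for 16 h at 37 C. Viability was assessed afterwards by CellTiter-Glo luminescence.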

[7] = biological target: Vitamin D3 receptor (Homo sapiens) (UniProt P11473); assay: qHTS assay to identify small molecule agonists of the vitamin D receptor (VDR) signaling pathway (AID 743222; calls by dose curve)
Sequence of Vitamin D3 receptor (Homo sapiens) (P11473 whole entry, looked up): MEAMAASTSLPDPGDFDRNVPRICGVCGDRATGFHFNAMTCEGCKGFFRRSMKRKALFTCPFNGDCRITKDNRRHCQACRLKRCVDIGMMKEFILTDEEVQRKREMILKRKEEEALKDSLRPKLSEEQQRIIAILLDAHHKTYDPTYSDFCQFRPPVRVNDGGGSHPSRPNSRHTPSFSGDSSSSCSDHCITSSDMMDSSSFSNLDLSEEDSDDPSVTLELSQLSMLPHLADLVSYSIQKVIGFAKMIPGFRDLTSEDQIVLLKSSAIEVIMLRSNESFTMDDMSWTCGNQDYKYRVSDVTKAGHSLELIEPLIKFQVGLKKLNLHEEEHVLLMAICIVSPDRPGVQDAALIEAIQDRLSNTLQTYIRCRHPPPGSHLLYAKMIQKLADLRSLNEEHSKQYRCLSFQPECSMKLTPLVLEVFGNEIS
In short: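 VDR-bla cells were seeded, left 4 h, treated with compounds in DMSO for 16 h, incubated 2 h at RT with B/G FRET substrate, and read for fluorescence.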

[8] = biological target: Vitamin D3 receptor (Homo sapiens) (UniProt P11473); assay: qHTS assay to identify small molecule antagonists of the vitamin D receptor (VDR) signaling pathway (AID 743223; active means well fitted inhibition curve with a large enough effect in the signal ratio in the repeat runs, not every such curve was filed as active; the % refers to the signal ratio)
In short: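 Agonist 1alpha,25-dihydroxyvitamin D3 (3 nM in well) was added with each compound to VDR-bla cells preincubated 4 h. Cells stood 16 h at 37C, then FRET substrate 2 h at room temperature; fluorescence intensity recorded.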

[9] = qHTS assay to identify small molecule agonists of the vitamin D receptor (VDR) signaling pathway - cell viability counter screen (AID 743224); further: series mostly up to about 63 µM; nearly all actives have a fitted effect of over 50% in size
In short: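 Here cell health was gauged by luminescent ATP detection (CellTiter-Glo, 30 min RT) in VDR-bla cells that had been incubated with test compounds for 16 h at 37C and 5% CO2.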

[10] = qHTS assay to identify small molecule antagonists of the vitamin D receptor (VDR) signaling pathway - cell viability counter screen (AID 743225); further: nearly all actives have a fitted effect of over 50% in size
In short: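 Luminescent cell viability (CellTiter-Glo) in VDR-bla HEK 293T cells after 16 h compound exposure at 37C in the presence of 3 nM final 1-alpha,25-dihydroxy vitamin D3.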

[11] = qHTS assay to identify small molecule agonists of the NFkB signaling pathway - cell viability counter screen (AID 1159515; calls by dose curve; further: series mostly up to about 61 µM; nearly all actives have a fitted effect of over 55% in size)
In short: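 5 hr compound treatment of NFkB-bla ME-180 cells (2,000/well, seeded overnight beforehand), followed by reporter substrate for 1.5 hr. CellTiter-Glo added afterward; luminescence after 30 min RT.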

[12] = qHTS assay to identify small molecule agonists of the endoplasmic reticulum stress response signaling pathway (AID 1159516; active means well fitted activation curve with a large enough effect in the signal ratio in the repeat runs, not every such curve was filed as active; the % refers to the signal ratio)
In short: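 Reporter HeLa cells (ESRE-beta-lactamase) underwent 5 hr compound incubation at 37 C and 5% CO2 in quantitative HTS format. Detection followed 2 hr of FRET substrate loading at room temperature.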

[13] = qHTS assay to identify small molecule agonists of the endoplasmic reticulum stress response signaling pathway - cell viability counter screen (AID 1159517; calls by dose curve)
In short: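 CellTiter-Glo was added to wells already read for beta-lactamase FRET, and luminescence was recorded 30 min later. Cells: ESRE-bla HeLa, 1,500 per well, compound exposure 5 hr at 37 C.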

[14] = qHTS assay to identify small molecule antagonists of the retinoid-related orphan receptor gamma (ROR-gamma) signaling pathway - cell viability counter screen (AID 1159520); further: nearly all actives have a fitted effect of over 50% in size
In short: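 Tet-on ROR gamma CHO cells (1,000/well) were plated 4 hr, given compounds in DMSO for 2 hr at 37 C, then induced with 1 uM final doxycycline for 16 hr. Viability was read as ATP by CellTiter-Glo luminescence after 30 min.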

[15] = biological target: Nuclear receptor ROR-gamma (Homo sapiens) (UniProt P51449); assay: qHTS assay to identify small molecule antagonists of the retinoid-related orphan receptor gamma (ROR-gamma) signaling pathway (AID 1159521)
In short: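 CHO cells expressing RORγ under a TET-on promoter, luciferase under RORE control. Dox 1 uM final, 16 h; compounds added 2 h prior. Luminescence decrease measured.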

[16] = qHTS assay to identify small molecule agonists of the AP-1 signaling pathway - cell viability counter screen (AID 1159525; calls by dose curve; further: nearly all actives have a fitted effect of over 55% in size)
In short: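 ME-180 AP-1-bla, 2500 cells/well, Opti-MEM + 0.5% dialyzed FBS; overnight 37 °C; cpd 15-pt titration, 5 h 37 °C; CellTiter-Glo 30 min RT; luminescence read; normalised to TOAB and DMSO controls.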

[17] = qHTS assay to identify small molecule agonists of the AP-1 signaling pathway (AID 1159526; calls by dose curve)
[18] = biological target: Retinoic acid receptor RXR-alpha (Homo sapiens) (UniProt P19793); assay: qHTS assay to identify small molecule agonists of the RXR signaling pathway (AID 1159527; calls by dose curve; further: nearly all actives have a fitted effect of over 35% in size)
Sequence of Retinoic acid receptor RXR-alpha (Homo sapiens) (P19793 whole entry, looked up): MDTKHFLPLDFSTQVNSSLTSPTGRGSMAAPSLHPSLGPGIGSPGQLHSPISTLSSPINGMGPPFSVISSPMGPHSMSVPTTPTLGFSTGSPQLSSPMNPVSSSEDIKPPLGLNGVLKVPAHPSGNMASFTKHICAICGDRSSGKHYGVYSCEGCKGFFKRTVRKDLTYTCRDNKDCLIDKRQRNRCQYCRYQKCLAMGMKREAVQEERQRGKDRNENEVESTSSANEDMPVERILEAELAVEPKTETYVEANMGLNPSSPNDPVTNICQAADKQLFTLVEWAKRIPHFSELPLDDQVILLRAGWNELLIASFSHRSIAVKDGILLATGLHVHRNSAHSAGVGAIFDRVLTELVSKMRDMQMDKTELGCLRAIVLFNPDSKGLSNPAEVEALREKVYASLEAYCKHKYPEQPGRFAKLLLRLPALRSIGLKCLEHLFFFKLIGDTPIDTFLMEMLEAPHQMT
In short: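 Beta-lactamase reporter assay, agonist format. Engineered HEK 293T line, charcoal-stripped FBS at 2%, overnight (16 hr) exposure, fluorescence at 460 and 530 nm after 405 nm excitation.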

[19] = biological target: Bile acid receptor (Homo sapiens) (UniProt Q96RI1); assay: qHTS assay to identify small molecule antagonists of the farnesoid-X-receptor (FXR) signaling pathway (AID 743217; active means well fitted inhibition curve with a large enough effect in the signal ratio in the repeat runs, not every such curve was filed as active; the % refers to the signal ratio)
Sequence of Bile acid receptor (Homo sapiens) (Q96RI1 whole entry, looked up): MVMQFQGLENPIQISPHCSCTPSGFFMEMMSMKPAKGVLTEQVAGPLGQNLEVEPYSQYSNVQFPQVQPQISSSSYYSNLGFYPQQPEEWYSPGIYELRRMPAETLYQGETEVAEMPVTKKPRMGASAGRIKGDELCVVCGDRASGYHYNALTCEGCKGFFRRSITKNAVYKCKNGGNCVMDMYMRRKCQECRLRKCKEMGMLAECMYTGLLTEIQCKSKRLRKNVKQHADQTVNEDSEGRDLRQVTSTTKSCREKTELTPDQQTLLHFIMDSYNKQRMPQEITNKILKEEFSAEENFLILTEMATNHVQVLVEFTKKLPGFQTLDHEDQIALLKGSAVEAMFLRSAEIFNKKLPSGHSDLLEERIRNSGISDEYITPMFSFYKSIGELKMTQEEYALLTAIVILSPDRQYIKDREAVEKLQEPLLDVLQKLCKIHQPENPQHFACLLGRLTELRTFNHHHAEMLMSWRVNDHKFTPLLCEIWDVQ
In short: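 In this cell-based antagonist screen, inhibition of CDCA-driven (50 uM final) UAS-beta-lactamase expression in HEK 293T cells was measured by FRET fluorescence following 16 h compound exposure at 37 °C.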

[20] = biological target: Bile acid receptor (Homo sapiens) (UniProt Q96RI1); assay: qHTS assay to identify small molecule agonists of the farnesoid-X-receptor (FXR) signaling pathway (AID 743220; active means well fitted activation curve with a large enough effect in the signal ratio in the repeat runs, not every such curve was filed as active; the % refers to the signal ratio)
In short: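 Beta-lactamase reporter under UAS control in GeneBLAzer FXR HEK 293T cells (5000/well) measured with LiveBLAzer FRET substrate after 2 h at room temperature. Compound exposure lasted 16 h at 37C.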

SMILES	Potency [1]	Potency [2]	Potency [3]	Potency [4]	Potency [5]	Potency [6]	outcome [7]	Potency [8]	Potency [9]	Potency [10]	Potency [11]	Potency [12]	Potency [13]	Potency [14]	Potency [15]	Potency [16]	outcome [17]	Potency [18]	Potency [19]	Potency [20]
Cc1ccc([N+](=O)[O-])cc1	inactive	inactive	inactive	inactive	inactive	inactive	inactive	inactive	inactive	inactive	inactive	inactive	inactive	inactive	inactive	inactive	inactive	inactive		
ClC(Cl)(Cl)Br	inactive	inactive		inactive	inactive	inactive	inactive	inactive	inactive	inactive	inactive	inactive	inactive	inactive	inactive	inactive	inactive	inactive	inactive	inactive
S=c1[nH]c2ccccc2[nH]1	inactive				inactive	inactive			inactive	inactive	inactive	inactive	inactive	inactive	inactive	inactive	inactive	inactive		
C[N+](C)(C)CC(=O)O	inactive	inactive		inactive		inactive			inactive	inactive	inactive	inactive	inactive	inactive	inactive	inactive	inactive	inactive		
C[N+](C)(C)CC(=O)[O-]	inactive	inactive	inactive	inactive	inactive	inactive			inactive	inactive	inactive	inactive	inactive	inactive	inactive	inactive	inactive	inactive		
N#Cc1cccnc1	inactive	inactive	inactive	inactive	inactive	inactive		inactive	inactive	inactive	inactive	inactive	inactive	inactive	inactive	inactive	inactive	inactive	inactive	inactive
CCC1(c2ccc(N)cc2)CCC(=O)NC1=O (stereo not drawn)	inactive		inactive		inactive	inactive		inactive	inactive	inactive	inactive	inactive	inactive	inactive	inactive	inactive	inactive	inactive	inactive	inactive
CCCCOCCOC(C)=O	inactive	inactive	inactive			inactive		inactive	inactive	inactive	inactive	inactive	inactive	inactive	inactive	inactive	inactive	inactive	inactive	inactive
O=NN(c1ccccc1)c1ccccc1	inactive	inactive	inactive	inactive	inactive	inactive			inactive	inactive	inactive	inactive	inactive	inactive	inactive	inactive	inactive	inactive	inactive	inactive
NC(=O)CN1CCCC1=O	inactive		inactive		inactive	inactive		inactive	inactive	inactive	inactive	inactive	inactive	inactive	inactive	inactive	inactive	inactive		
COc1ccc(CO)cc1	inactive		inactive			inactive		inactive	inactive	inactive	inactive	inactive	inactive	inactive	inactive	inactive	inactive	inactive	inactive	inactive
O=S(=O)(O)C(F)(F)C(F)(F)C(F)(F)C(F)(F)C(F)(F)C(F)(F)C(F)(F)C(F)(F)F	inactive				52.3 µM (active) and 49 µM (active) and 33.6 µM (active)	41.6 µM (active) and 13.8 µM (active) and 6.16 µM (active)	inactive	inactive			inactive	inactive	inactive	inactive	inactive	inactive	inactive	inactive		
O=P(OCCCl)(OCCCl)OCCCl	inactive	inactive		inactive		inactive		inactive	inactive	inactive	inactive	inactive	inactive	inactive	inactive	inactive	inactive	inactive	inactive	inactive
COP(=S)(OC)Oc1ccc(Sc2ccc(OP(=S)(OC)OC)cc2)cc1	inactive	inactive		inactive	inactive	inactive	inactive	inactive	inactive	inactive	inactive	inactive	inactive	inactive	inactive	inactive	inactive	inactive		
CCNCC	inactive	inactive	inactive	inactive	inactive	inactive	inactive		inactive	inactive	inactive	inactive	inactive	inactive	inactive	inactive	inactive	inactive		
CNC(=O)CSP(=S)(OC)OC	inactive	inactive		inactive	inactive	inactive	inactive	inactive	inactive	inactive	inactive	inactive	inactive	inactive	inactive	inactive	inactive	inactive		
